Source: PubChem
KDM5B inhibitor: KDM5B demethylase inhibition | Q9UGL1 | KDM5B demethylase, FDH-coupled NADH fluorescence (FDH is formaldehyde dehydrogenase) | Potency, µM (doses to about 57.7 µM), hits mostly inhibitors | 2.6% of 220,000 active; active = well fitted inhibition curve with a large enough effect; note: nearly all actives have a fitted effect of over 70% in size
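Here, H3K4me3 peptide (12.5 µM in substrate mix) is demethylated by KDM5BΔAP, 200 nM final, after 10 min compound exposure. Formaldehyde product is coupled through FDH (0.25 U/mL in mix) to NADH fluorescence; 30-min ΔRFU feeds dose-response curves.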
A number is an active result; . = inactive. This is one part of a sample in which hits are shown more often than they occur.

SMILES	KDM5B inhibitor
Cc1cccc2cc(C(=O)O)[nH]c12	.
COc1ccccc1C(=O)N[C@@H]1CN(c2ccccn2)C[C@H]1CN(C)C	28µM
COc1ccc(S(=O)(=O)NCCNc2cc(C)nc3ccnn23)cc1	28.2µM
CCc1nc(-c2c3n(c(=O)n(Cc4cccc(Br)c4)c2=O)CCCC3)no1	.
Cc1nnc(CN2CCC(NC(=O)c3cnn(C)c3)CC2)o1	.
CC(C)c1nnsc1CNC(=O)C1CCC(=O)N(CC2CCCCC2)C1 (stereo not given)	.
Cc1cccc(C(=O)NCC2Cn3cccc3C(=O)N2C)c1 (stereo not given)	.
COc1ccccc1CC(=O)NC(C)C(=O)N1CCN(c2ccccn2)CC1 (stereo not given)	28µM
Cc1nc(-c2ccc(S(=O)(=O)Nc3cccc(C#N)c3)cc2)co1	.
Cc1ccc(C(=O)N[C@@H]2C=C(C(=O)N[C@@H](CCS(C)(=O)=O)C(N)=O)C[C@@H](O)[C@@H]2O)cc1	.
COc1ccccc1OCCNC(=O)[C@@H]1COCC(=O)N1Cc1ccc(F)cc1	.
CC(C)(Oc1nn(Cc2cccc(Cl)c2)c2ccccc12)C(=O)NCC1CCOCC1	.
CS(=O)(=O)Nc1ccc(C2(C(=O)NCc3ccccc3Cl)CCCCC2)cc1	.
COc1ncccc1-c1ccc2ncn(Cc3ccccn3)c(=O)c2n1	35.5µM
Cc1cc(C(=O)NCc2ccncc2)sc1C	.
COc1ccc(C(=O)N[C@H]2CO[C@H]3[C@@H]2OC[C@@H]3n2nnnc2Oc2ccc3c(c2)OCO3)cc1	35µM
COCCNC(=O)C(=O)NCC(c1cccnc1)N1CCN(c2ccccc2F)CC1 (stereo not given)	.
O=C(Cc1c[nH]c2ncc(-c3cccnc3)cc12)NC1CCOCC1	.
COc1cc(NC(=O)c2cc(S(=O)(=O)N3CCCCC3)c[nH]2)cc(OC)c1OC	.
COc1cccc(-c2cnc3[nH]cc(CC(N)=O)c3c2)c1	35µM
Cc1cnc(NC(=O)c2ccc3c(c2)OCCN(CCC(F)(F)F)C3)s1	.
C#CCNC(=O)c1cc(-c2cnccc2Cl)c2cccn2n1	.
Clc1ccc(-c2nc(C3CC3)nc3c2CCN(Cc2ccccc2)CC3)cc1	.
COCC1CN(S(=O)(=O)c2c(C)noc2C)CC12CCNCC2 (stereo not given)	.
CCC1CCc2c(sc(NC(=O)COCC(=O)O)c2C(=O)NCc2ccc(C)cc2)C1 (stereo not given)	.
SMILES	KDM5B inhibitor
Cc1oc(-c2cccs2)nc1CN1CCNC(=O)C1	.
CC(CNC(=O)CCC1CCCC1)NC(=O)CCC1CCCC1 (stereo not given)	.
Cc1noc(C)c1-c1cnc(Nc2cccc(C(F)(F)F)c2)c2c1CCO2	35µM
Cc1c(Cl)cccc1NC(=O)c1noc2c1CCCCC2	.
Cc1ccc(C(=O)N2CCCN(S(=O)(=O)c3ccccc3)CCC(=O)NCC2)s1	.
CC(=O)CCS(=O)(=O)c1ccc(Cc2ccc(S(=O)(=O)CCC(C)=O)cc2)cc1	.
CCC1CCc2c(sc(NC(=O)c3c(-c4ccccc4)noc3C)c2C(=O)OC)C1 (stereo not given)	.
O=C(c1ccc2ccccc2n1)N1CCOC(C(F)(F)F)C1 (stereo not given)	.
Cc1ccc(-c2nc(C(=O)NCCc3ccccc3)no2)cc1	.
Fc1ccc(CNC(=S)Nc2ccc(Nc3ccccc3)cc2)cc1	.
CCOc1cc(=O)n2c(c1C(=O)Nc1ccc(OC)cc1C)CCCC2	.
COCCN1CC(C(=O)N2CCN(c3ncccc3C#N)CC2)CCC1=O (stereo not given)	32µM
Cc1ccc(S(=O)(=O)N2CCN(C(C(=O)NC3CC3)c3ccccc3)CC2)c(C)c1 (stereo not given)	.
c1cc(-c2noc(CSc3nnnn3C3CCCC3)n2)cs1	.
CCCc1cc(C(=O)Nc2cc(Cl)ccc2Cl)no1	.
CCc1ccccc1NC(=O)NCc1nc(-c2ccccc2C)oc1C	.
O=C1Nc2ccc(-c3ccco3)cc2C(=O)N2CCN(C(=O)c3ccccc3)C[C@H]12	35.5µM
O=C(c1ccc[nH]1)N1CCC2(CC1)N=C(c1ccc(Cl)cc1)NO2	.
CC(NC(=O)COc1ccccc1)C(=O)N1CCN(c2ccccn2)CC1 (stereo not given)	22µM
Cc1ccc(CNC(=O)c2ccccn2)s1	.
Fc1cccc(Cl)c1CNCCOc1ccccn1	.
CC1CCC(C(=O)NC(C)c2ccccc2)CC1 (stereo not given)	.
O=C(Cc1ccccc1F)NC1CCN(C2CC2)C1 (stereo not given)	.
O=C(CCc1ccccc1)N1CCC2(CC1)N=C(c1ccc(Cl)cc1)NO2	.
Cc1cc2oc(=O)cc(CN(C)CCOc3ccccc3F)c2cc1Cl	.
N#Cc1ccc(-c2ccc(OCCOc3ccccc3Cl)cc2)cc1	.
